Among the test systems are HCT-15 colon; SNB-75 CNS; SNB-19 CNS; PC-3 prostate; SK-MEL-5 melanoma; UACC-62 melanoma; LOX IMVI melanoma; SK-MEL-28 melanoma; EKVX NSCLC; SN12C renal; UO-31 renal; TK-10 renal; ACHN renal; CAKI-1 renal; A498 renal; CCRF-CEM leukemia; U251 CNS; MOLT-4 leukemia; SK-MEL-2 melanoma.
Assay in all cases: NCI-60 one-dose screen, 48 h (100 = growth as untreated, 0 = no growth, -100 = all killed)
Holding throughout (conditions): 10 µM unless noted

SMILES strings stand for the structures. This is part of a sample that, as a whole, favours compounds with a hit. Of some 83,000 tested, about 20% had one in any assay.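 Treatment: one concentration, 48 hours, 96-well format. Scoring: percent growth, with anything below 10 considered active.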 Values without a mark were called inactive. Activity calls are given as the source filed them.

For the compound `COc1ccc(N2CCN(CC(=O)N3CCN(c4nnc(-c5ccccc5)c(-c5ccccc5)n4)CC3)CC2)cc1`, the growth is 35.9% in the assay on HCT-15 colon; 70.2% in the assay on SNB-75 CNS; 62.8% in the assay with SNB-19 CNS; 22% with PC-3 prostate; 13.9% in the assay with SK-MEL-5 melanoma; 56.7% in the assay on UACC-62 melanoma. Besides, the growth with LOX IMVI melanoma was 44.6%; with SK-MEL-28 melanoma, 71.3%; with EKVX NSCLC, 35.3%; with SN12C renal, 46.8%; with UO-31 renal, 24.9%; in the assay with TK-10 renal it was 64.7%. Further, the growth is 40.5% in the assay on ACHN renal, 76.5% in the assay with CAKI-1 renal, 44.1% with A498 renal and 32.4% in the assay on CCRF-CEM leukemia.
As to `O=C(Nc1cccc(-n2cc(-c3ccncc3)c(-c3cc(O)cc(Cl)c3)n2)c1)Nc1ccc(Cl)c(Cl)c1`, the growth with HCT-15 colon was -25.3% (active); in the assay with SNB-75 CNS, 4.08% (active); in the assay with SNB-19 CNS, 30.8%; in the assay with U251 CNS it was -56.5% (active); in the assay with PC-3 prostate, -1.66% (active); in the assay on SK-MEL-5 melanoma, -53% (active). Also, the growth in the assay on UACC-62 melanoma is -61.8% (active); with LOX IMVI melanoma, -84.7% (active); in the assay on SK-MEL-28 melanoma, -50.9% (active); in the assay with SN12C renal it was 14.9%; in the assay with UO-31 renal it was -41.3% (active); in the assay on ACHN renal it was 6.85% (active). In addition, the growth was 5.31% (active) in the assay on CAKI-1 renal, -2.98% (active) in the assay with A498 renal, 4.11% (active) in the assay with CCRF-CEM leukemia and -27.1% (active) with MOLT-4 leukemia.
Turning to `CCN(CC)CCCCCCCNc1c2ccc(Cl)cc2nc2ccc(OC)cc12`, the growth is -5.62% (active) with HCT-15 colon; -94.1% (active) in the assay with SNB-75 CNS; -10.1% (active) in the assay on SNB-19 CNS; -70.2% (active) in the assay with U251 CNS; -56.1% (active) with PC-3 prostate; -100% (active) in the assay on SK-MEL-5 melanoma. Also, the growth in the assay on UACC-62 melanoma is -55% (active); in the assay with LOX IMVI melanoma, -7.86% (active); with SK-MEL-28 melanoma, -77.4% (active); with UO-31 renal, -52% (active); in the assay on ACHN renal, -39.1% (active); with A498 renal, -92.1% (active). For the same compound, the growth in the assay with CCRF-CEM leukemia is 0.0912% (active); with MOLT-4 leukemia, -11.3% (active).
In the case of `CC(C)N(Cc1ccccc1)c1c(S)ssc1=S`, the growth was 10.4% in the assay with HCT-15 colon; -2.3% (active) with SNB-75 CNS; 20.9% in the assay on SNB-19 CNS; 5.51% (active) with U251 CNS; 1.17% (active) in the assay with PC-3 prostate; -75.9% (active) in the assay with SK-MEL-5 melanoma. Further, the growth is 10.1% in the assay on LOX IMVI melanoma; 21.8% in the assay with SK-MEL-28 melanoma; 7.27% (active) in the assay with SK-MEL-2 melanoma; 5.44% (active) with EKVX NSCLC; 11% in the assay with SN12C renal; 37.1% with TK-10 renal. The growth in the assay on ACHN renal is 5.95% (active); in the assay on CAKI-1 renal it was -2.48% (active); with A498 renal it was -7.36% (active); in the assay with CCRF-CEM leukemia, -81.6% (active); with MOLT-4 leukemia, 0.0865% (active).
Take `COc1ccc(-c2cc(-c3cccnc3)nc3sc(C(=O)Nc4ccccc4)c(N)c23)cc1OC`: the growth is 63.5% with HCT-15 colon; 82.8% in the assay on SNB-75 CNS; 79.8% in the assay with SNB-19 CNS; 61.3% with U251 CNS; 56.9% in the assay with PC-3 prostate; 69.3% in the assay on UACC-62 melanoma. For the same compound, the growth in the assay on LOX IMVI melanoma was 60%; in the assay with SK-MEL-28 melanoma, 73.3%; in the assay on SN12C renal it was 57.2%; in the assay with UO-31 renal, 32.2%; in the assay with ACHN renal it was 41.1%; in the assay on A498 renal it was 65.1%. In the assay with CCRF-CEM leukemia, the growth is 36.9%.
Consider `O=[N+]([O-])c1ccc(NS(=O)(=O)c2ccc(Cl)c(Cl)c2)cc1`, for which the growth was 88.7% in the assay with HCT-15 colon; 86.7% with SNB-75 CNS; 70.1% with SNB-19 CNS; 66.5% in the assay on PC-3 prostate; 40.2% with SK-MEL-5 melanoma; 38.8% in the assay with UACC-62 melanoma. Further, the growth was 93.3% in the assay with LOX IMVI melanoma; 78.4% in the assay with SK-MEL-28 melanoma; 60.9% with SN12C renal; 70% in the assay on UO-31 renal; 94.3% in the assay on TK-10 renal; 94% in the assay on ACHN renal. For the same compound, the growth was 65.2% with CAKI-1 renal, 55.9% in the assay with A498 renal and 81.3% in the assay with MOLT-4 leukemia.
On to `Cc1ccc(NC(=O)c2sc3nc4c(cc3c2N)C(=O)CCC4)cc1`, for which the growth in the assay on HCT-15 colon was 58.6%; in the assay with SNB-75 CNS it was 86.3%; in the assay on SNB-19 CNS, 72.2%; with U251 CNS it was 86.6%; with PC-3 prostate it was 73.2%; in the assay on SK-MEL-5 melanoma it was 53.2%. Moreover, the growth is 69.2% in the assay on UACC-62 melanoma; 93.1% with LOX IMVI melanoma; 84.8% with SK-MEL-28 melanoma; 87.8% with SN12C renal; 84.8% in the assay on UO-31 renal; 56.6% with CAKI-1 renal. Also, the growth was 70.9% in the assay on CCRF-CEM leukemia and 95.9% with MOLT-4 leukemia.
As for `O=C(CSc1nnc(-c2cc(-c3ccccc3)nc3ccccc23)o1)c1ccc(Br)cc1`, the growth in the assay on HCT-15 colon was 109%; in the assay with SNB-75 CNS, 97.4%; in the assay with SNB-19 CNS it was 93.2%; with U251 CNS, 98.2%; in the assay with PC-3 prostate it was 107%; in the assay with SK-MEL-5 melanoma, 103%. The growth in the assay with UACC-62 melanoma was 94.8%; with LOX IMVI melanoma, 101%; with SK-MEL-28 melanoma, 113%; in the assay with SN12C renal, 98%; with UO-31 renal, 83.1%; in the assay on ACHN renal, 107%. For the same compound, the growth with CAKI-1 renal is 91.2%; in the assay with A498 renal it was 102%; in the assay with CCRF-CEM leukemia, 105%; with MOLT-4 leukemia, 104%.

These data come from PubChem BioAssay (NCI).
